Among the data in PubChem BioAssay (NCATS) are Potency and outcome values, retold here.

Assay [1] addresses Protein phosphatase 1D (Homo sapiens) (UniProt O15297). Briefly: RapidFire Mass Spectrometry qHTS Assay for Modulators of WT P53-Induced Phosphatase 1 (WIP1) (AID 1347424). Further: series mostly up to about 63 µM. An outline of the steps:
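RapidFire MS readout of dephosphorylated VEPPL-S-QETFS product, with 1 uM isotope-labelled peptide standard. Reaction: 10 nM WIP1, 2 uM phosphopeptide substrate, 5 min, room temperature, after 1 h compound preincubation; stopped with 0.5% formic acid.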
(In general: In qHTS, concentration-response curves come from the screen itself.)

Assay [2] can be described thus: Primary qHTS for inhibitors of La Crosse Virus (LACV) - induced cell death in SH-SY5Y cells (AID 1508616).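 Further: top concentration of the series differs between compounds; higher means more rescue of cells from virus-induced death.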 An outline of the steps: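 Screening measures cell viability in LACV-infected SH-SY5Y cultures. Compound was added before virus (0.01 MOI), and ATP was detected by luminescence 6 days later.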
The target in assay [3] is Calcium and integrin-binding protein 1 (Homo sapiens) (UniProt Q99828). Briefly: Primary qHTS for Identification of Calcium Integrin Binding Protein 1 (CIB1) Competitor (AID 1508620).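 Further: GST tagged CIB1 binding a fluorescein labelled alphaIIb integrin peptide tracer; top concentration of the series differs between compounds.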 The method, boiled down:
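Fluorescence polarization competition: GST-tagged CIB1 (1 uM final) preincubated with compound 15 min at room temperature, then FITC-labelled alphaIIb peptide (100 nM final) added. After 15 min at room temperature, polarization read at Ex 480/Em 540.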

Assay [4] in a line: Primary qHTS for small molecule stabilizers of the endoplasmic reticulum resident proteome: Secreted ER Calcium Modulated Protein (SERCaMP) assay (AID 1508630). The method, boiled down: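 The SH-SY5Y reporter protocol was run at 3 concentrations up to 38.3 uM (primary) or 11 concentrations (follow-up): 16 h compound, 100 nM thapsigargin for 4 h, then extracellular luciferase luminescence.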

Assay [5] in a line: A High-Content qHTS Against Drug Library for the Identification of Small Molecules that Inhibit DYT1 Early Onset Primary Dystonia-Associated Cell Pathology (AID 1645839; calls by dose curve; further: potency means the concentration at half of the fitted maximal effect). An outline of the steps: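 Cells were seeded and left for 24 h, then dosed with compound alongside tetracycline induction of mutant EGFP-TorsinA. They were incubated for 48 h, fixed in 4% paraformaldehyde, permeabilized and imaged for mislocalization (%pathology) and cell count.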

Assay [6] concerns the target Cytochrome P450 2D6 (Homo sapiens) (UniProt P10635). Briefly: Cytochrome P450 family 2 subfamily D member 6 (CYP2D6) small molecule antagonists: luciferase biochemical (cell-free) qHTS assay (AID 1645840; active means well fitted curve in the direction sought with a large enough effect in the repeat runs; an effect the other way counts as inactive or inconclusive; further: nearly all actives have a fitted effect of over 55% in size; further: potency means the concentration at half of the fitted maximal effect). The method, boiled down: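 P450-Glo CYP2D6 system: proluciferin substrate converted by enzyme to luciferin, read by luminescence proportional to activity. Enzyme-substrate mix with compound 10 min at room temperature, then NADPH regeneration 1 h before detection reagent.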

Assay [7] deals with Cytochrome P450 2C9 (Homo sapiens) (UniProt P11712). Put plainly: Cytochrome P450 family 2 subfamily C member 9 (CYP2C9) small molecule antagonists: luciferase biochemical (cell-free) qHTS assay (AID 1645842; active means well fitted curve in the direction sought with a large enough effect in the repeat runs; an effect the other way counts as inactive or inconclusive; further: nearly all actives have a fitted effect of over 55% in size; further: potency means the concentration at half of the fitted maximal effect). The method, boiled down:
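P450-Glo CYP2C9 system: proluciferin substrate with enzyme in mix containing 0.4% BSA, 10 min at room temperature, then NADPH regeneration solution added and incubated 1 h at 37C. Detection reagent stopped reaction; luminescence read after 20 min as RLU.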

A short description of assay [8]: Primary qHTS for inhibitors of nuclear receptor binding SET domain protein 2 (NSD2) in an isogenic RCH-ACV NSD2 p.E1099K mutant (9B) (AID 1645876). Further: nearly all actives have a fitted effect of over 70% in size. Further: potency means the concentration at half of the fitted maximal effect.
Assay [9] can be described thus: Primary qHTS for inhibitors of nuclear receptor binding SET domain protein 2 (NSD2) in an RCH-ACV wild type WT cells (2C) (AID 1645877). Further: nearly all actives have a fitted effect of over 70% in size. Further: potency means the concentration at half of the fitted maximal effect.
The target of assay [10] is Protein phosphatase 1D (Homo sapiens) (UniProt O15297). Put plainly: Rhodamine-PBP qHTS Assay for Modulators of WT P53-Induced Phosphatase 1 (WIP1) (AID 1347425). An outline of the steps: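 5 nM WIP1 + 10 uM Rh-PBP, 50 mM Tris pH 7.5, 30 mM MgCl2, 1 mM TCEP, 0.1 mM EGTA, BSA; cpds pinned, 1 hr RT; + 10 uM phosphopeptide; fluorescence 1-min reads x 11 min; delta = f1 - f0.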

In assay [11] the target is Calcium and integrin-binding protein 1 (Homo sapiens) (UniProt Q99828). Briefly: Validation qHTS for Identification of Calcium Integrin Binding protein 1 (CIB1) Competitor (AID 1508618). An outline of the steps:
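Displacement of FITC-alphaIIb peptide (100 nM) from CIB1-GST (1 uM) is monitored by polarization in quantitative HTS format; buffer carries 5 mM CaCl2 and 125 mM NaCl at pH 7.4, incubations are at room temperature.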

A further assay deals with Papain (Carica papaya) (UniProt P00784). Put plainly: Primary qHTS assay for inhibitors of the protease papain (AID 1645873).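 Further: papain turnover of Z-FR-AMC read as the AMC fluorescence gain over 10 min; series mostly up to about 50 µM.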
Assay [12] addresses Calcium and integrin-binding protein 1 (Homo sapiens) (UniProt Q99828). Briefly: Confirmatory qHTS for Identification of Calcium Integrin Binding Protein 1 (CIB1) Competitor (AID 1508617). Further: potency means the concentration at half of the fitted maximal effect; nearly all actives have a fitted effect of over 65% in size. An outline of the steps:
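Confirmatory qHTS measures displacement of a FITC-alphaIIb peptide (100 nM) from CIB1-GST (1 uM) by fluorescence polarization. Calcium-containing HEPES buffer, pH 7.4; two 15 min room-temperature incubations.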

Assay [13] has as its target Cytochrome P450 3A4 (Homo sapiens) (UniProt P08684). Briefly: Cytochrome P450 family 3 subfamily A member 4 (CYP3A4) small molecule antagonists: luciferase qHTS assay (AID 1645841; active means well fitted curve in the direction sought with a large enough effect in the repeat runs; an effect the other way counts as inactive or inconclusive; further: nearly all actives have a fitted effect of over 45% in size). The method, boiled down:
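P450-Glo CYP3A4 enzyme with proluciferin substrate preincubated 10 min with compound at room temperature, then NADPH regeneration 1 h. Luciferin detection reagent added for 20 min; luminescence recorded. Ketoconazole positive control.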

The target of assay [14] is N-terminal Xaa-Pro-Lys N-methyltransferase 1 (Homo sapiens) (UniProt Q9BV86). Put plainly: Confirmatory qHTS for Inhibitors of N-terminal methyltransferase 1 (NTMT1): MTaseGlo Assay (AID 1645874). Further: potency means the concentration at half of the fitted maximal effect; nearly all actives have a fitted effect of over 65% in size. An outline of the steps: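 Enzyme mix (125 nM NTMT1, 100 uM SAM) + compound, 15 min RT; + 1 uM SPKRIA, 30 min RT, dark; MTase-Glo reagent 30 min, detection solution 30 min; luminescence. % inhibition vs no-enzyme/DMSO controls, 4-parameter Hill fit.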

Assay [15] in a line: Validation qHTS assay for inhibitors of Activation Induced Cytidine Deaminase (AID): UDG Counterscreen signal (AID 1347427). An outline of the steps:
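Fluorescence at 560 nm excitation, 665 nm emission reports UDG signal after 250 mM NaOH (2x) addition and 30 min. Enzymes (AID 1 uM, UDG 2 U/mL, at 4/3x) preincubated 10 min with compound, then 4 h with 4x 250 nM DJC20/DJC23 substrate at room temperature.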

Values joined by “and” are separate entries in the source; they are usually repeats but may differ in a detail not shown here. Identical values can stand only once. Records with an inconclusive call do not appear. Active and inactive are the calls of the source. Unless noted, the call rests on the fitted dose curve; in most records, active means well fitted curve in the direction sought with a large enough effect; inconclusive means small, poorly fitted or top-dose-only effect, or another doubt; inactive means no such curve, though single readings can be large; an effect the other way counts as inactive or inconclusive. Non-standard residues stand in square brackets, D forms with d. Residues, ends and D or L forms follow the SMILES beside them. *: point of attachment. Sta = CC(C)C[C@H](N)[C@@H](O)CC(=O)O; Isovaleryl = CC(C)CC(=O)*

Sequence of Cytochrome P450 2D6 (Homo sapiens) (P10635 whole entry, looked up): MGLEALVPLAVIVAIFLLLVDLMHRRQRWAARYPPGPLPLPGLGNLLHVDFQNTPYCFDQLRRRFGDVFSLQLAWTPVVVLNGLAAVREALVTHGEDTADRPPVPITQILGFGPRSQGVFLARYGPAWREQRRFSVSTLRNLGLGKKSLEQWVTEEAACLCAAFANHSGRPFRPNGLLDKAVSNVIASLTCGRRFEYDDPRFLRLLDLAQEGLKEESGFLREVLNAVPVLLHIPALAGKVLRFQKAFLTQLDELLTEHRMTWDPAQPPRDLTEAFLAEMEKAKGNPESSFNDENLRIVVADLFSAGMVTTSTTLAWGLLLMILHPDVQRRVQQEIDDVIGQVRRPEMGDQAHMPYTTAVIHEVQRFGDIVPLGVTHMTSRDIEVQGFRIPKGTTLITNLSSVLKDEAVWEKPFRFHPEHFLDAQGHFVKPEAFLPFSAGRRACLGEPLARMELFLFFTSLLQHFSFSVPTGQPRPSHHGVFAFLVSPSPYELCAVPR
Sequence of Cytochrome P450 2C9 (Homo sapiens) (P11712 whole entry, looked up): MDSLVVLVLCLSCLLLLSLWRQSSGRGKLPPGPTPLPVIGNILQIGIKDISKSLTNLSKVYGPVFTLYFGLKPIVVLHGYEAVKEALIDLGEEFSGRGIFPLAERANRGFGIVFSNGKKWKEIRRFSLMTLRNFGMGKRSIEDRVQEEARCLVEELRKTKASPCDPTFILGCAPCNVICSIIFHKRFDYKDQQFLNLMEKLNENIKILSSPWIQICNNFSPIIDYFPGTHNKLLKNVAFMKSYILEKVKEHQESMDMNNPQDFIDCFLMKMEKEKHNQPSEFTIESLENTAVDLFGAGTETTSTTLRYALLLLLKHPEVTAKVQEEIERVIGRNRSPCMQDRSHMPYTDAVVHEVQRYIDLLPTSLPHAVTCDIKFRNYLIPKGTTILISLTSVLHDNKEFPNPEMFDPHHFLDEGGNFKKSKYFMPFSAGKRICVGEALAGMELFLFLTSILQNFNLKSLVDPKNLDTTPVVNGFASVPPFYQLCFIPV
Sequence of Protein phosphatase 1D (Homo sapiens) (O15297 whole entry, looked up): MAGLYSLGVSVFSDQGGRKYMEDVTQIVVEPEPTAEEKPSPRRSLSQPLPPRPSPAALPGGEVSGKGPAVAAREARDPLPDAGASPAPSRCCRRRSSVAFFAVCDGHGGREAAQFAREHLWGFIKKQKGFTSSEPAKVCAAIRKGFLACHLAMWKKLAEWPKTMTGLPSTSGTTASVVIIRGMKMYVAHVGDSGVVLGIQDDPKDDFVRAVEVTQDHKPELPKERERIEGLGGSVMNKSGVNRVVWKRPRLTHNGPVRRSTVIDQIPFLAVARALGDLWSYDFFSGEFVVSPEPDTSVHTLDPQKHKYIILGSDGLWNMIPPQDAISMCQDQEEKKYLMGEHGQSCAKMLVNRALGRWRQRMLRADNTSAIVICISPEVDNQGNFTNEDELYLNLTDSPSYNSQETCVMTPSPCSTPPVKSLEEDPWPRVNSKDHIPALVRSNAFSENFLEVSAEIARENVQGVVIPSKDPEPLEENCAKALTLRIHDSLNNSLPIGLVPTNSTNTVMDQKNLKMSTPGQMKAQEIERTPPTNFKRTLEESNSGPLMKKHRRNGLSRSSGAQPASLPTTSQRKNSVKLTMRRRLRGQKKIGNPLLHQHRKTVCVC
Sequence of Calcium and integrin-binding protein 1 (Homo sapiens) (Q99828 whole entry, looked up): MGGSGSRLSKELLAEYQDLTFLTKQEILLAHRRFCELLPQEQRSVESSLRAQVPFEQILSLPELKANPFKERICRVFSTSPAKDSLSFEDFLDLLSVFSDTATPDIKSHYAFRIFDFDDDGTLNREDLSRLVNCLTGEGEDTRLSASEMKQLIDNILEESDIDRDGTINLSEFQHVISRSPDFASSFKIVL
Sequence of Papain (Carica papaya) (P00784 whole entry, looked up): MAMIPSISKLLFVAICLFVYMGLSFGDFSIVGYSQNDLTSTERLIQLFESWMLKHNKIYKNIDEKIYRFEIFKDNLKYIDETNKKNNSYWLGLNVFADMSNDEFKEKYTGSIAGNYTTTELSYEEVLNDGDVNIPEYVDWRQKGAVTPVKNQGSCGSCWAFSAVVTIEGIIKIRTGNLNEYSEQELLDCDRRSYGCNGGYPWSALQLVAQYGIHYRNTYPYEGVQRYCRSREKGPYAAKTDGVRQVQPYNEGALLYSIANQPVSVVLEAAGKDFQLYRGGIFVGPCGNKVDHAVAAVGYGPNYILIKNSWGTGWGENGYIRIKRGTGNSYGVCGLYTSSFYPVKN
Sequence of N-terminal Xaa-Pro-Lys N-methyltransferase 1 (Homo sapiens) (Q9BV86 whole entry, looked up): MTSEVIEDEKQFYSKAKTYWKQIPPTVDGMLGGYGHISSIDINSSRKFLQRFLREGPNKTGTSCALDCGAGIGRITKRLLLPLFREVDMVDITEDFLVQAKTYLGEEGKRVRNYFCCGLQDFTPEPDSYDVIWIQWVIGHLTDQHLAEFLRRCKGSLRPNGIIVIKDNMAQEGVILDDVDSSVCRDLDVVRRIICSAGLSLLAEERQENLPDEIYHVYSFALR
Sequence of Cytochrome P450 3A4 (Homo sapiens) (P08684 whole entry, looked up): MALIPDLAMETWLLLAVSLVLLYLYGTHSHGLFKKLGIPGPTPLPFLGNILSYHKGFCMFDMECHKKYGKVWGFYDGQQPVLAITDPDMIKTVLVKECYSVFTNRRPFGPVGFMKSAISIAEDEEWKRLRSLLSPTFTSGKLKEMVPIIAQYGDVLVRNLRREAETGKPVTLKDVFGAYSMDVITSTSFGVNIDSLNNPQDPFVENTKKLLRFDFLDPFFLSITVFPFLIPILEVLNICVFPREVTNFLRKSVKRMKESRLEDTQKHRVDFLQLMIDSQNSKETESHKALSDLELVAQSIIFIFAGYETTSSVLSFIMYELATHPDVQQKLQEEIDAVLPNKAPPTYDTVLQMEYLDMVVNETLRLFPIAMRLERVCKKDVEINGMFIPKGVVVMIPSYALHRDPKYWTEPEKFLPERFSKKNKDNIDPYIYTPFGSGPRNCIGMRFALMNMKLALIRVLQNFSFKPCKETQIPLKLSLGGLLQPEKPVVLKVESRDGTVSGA

As to `COc1cc(OC)c(C(=O)CCCN2CCCC2)c(OC)c1`, the Potency entry in [1], in assay [2], in assay [3], in [4], in assay [5] and in assay [7] was “inactive” throughout. For the same compound, the Potency entry in [8] and in assay [9] was “inactive” in each case. In [6], the Potency is 11 µM (active).

For the compound `CC(C)Oc1ccc2c(=O)c(-c3ccccc3)coc2c1`, the Potency result in assay [1], in assay [2], in assay [3], in assay [4], in assay [5] and in [6] was “inactive” throughout. Further, the Potency result in assay [8] and in [9] was “inactive” in each case. Besides, in [7], the Potency was 13.8 µM (active) and 21.9 µM (active).

Consider `CC(C)CC(=O)N[C@H](C(=O)N[C@H](C(=O)N[C@@H](CC(C)C)[C@@H](O)CC(=O)N[C@@H](C)C(=O)N[C@@H](CC(C)C)[C@@H](O)CC(=O)O)C(C)C)C(C)C` (Isovaleryl-VV[Sta]A[Sta]-OH), for which the compound was called inactive in assay [10]. The Potency result in assay [2], in [3], in assay [4], in assay [5], in [6] and in assay [7] was “inactive” throughout. In addition, the Potency entry in [8] and in assay [9] was “inactive” in each case.

`COc1cc2c(N3CCN(C(=O)Nc4ccc(OC(C)C)cc4)CC3)ncnc2cc1OCCCN1CCCCC1`: the Potency entry in assay [1], in assay [3], in assay [4], in assay [5] and in [7] was “inactive” in each case. Moreover, the Potency in assay [6] was 12.3 µM (active); in [8] it was 18.8 µM (active) and 25.8 µM (active) and 16.6 µM (active); in assay [9] it was 13.3 µM (active) and 23 µM (active) and 16.6 µM (active).

On to `O=C(NOCC1CC1)c1ccc(F)c(F)c1Nc1ccc(I)cc1Cl`, for which the Potency result in assay [1], in assay [2], in [3], in [4] and in assay [6] was “inactive” each time. The Potency was 617 nM (active) in assay [7]; 8.41 µM (active) and 23 µM (active) in [8]; 6.68 µM (active) and 20.5 µM (active) in assay [9].

In the case of `c1cnc2cc3c(cc2n1)C1CNCC3C1`, the result in assay [10] and in [11] was inactive. The Potency result in [2], in [3], in assay [4], in assay [5], in assay [6] and in assay [7] was “inactive” throughout. In addition, the Potency result (in the assay with Papain (Carica papaya); in [8]; in [9]) was “inactive” in each case.

On to `CC1=C(C(=O)O)N2C(=O)[C@@H](NC(=O)[C@H](N)C3=CCC=CC3)[C@H]2SC1`, for which the result in assay [10] was inactive. For the same compound, the Potency result in [2], in [3], in assay [4], in [5], in [6] and in [7] was “inactive” in each case. Moreover, in [8], the Potency result was “inactive”.

On to `CCC1=C(C)CN(C(=O)NCCc2ccc(S(=O)(=O)NC(=O)NC3CCC(C)CC3)cc2)C1=O` (stereo not drawn), for which the Potency entry in assay [1], in assay [2], in [3], in assay [4], in [6] and in [8] was “inactive” throughout.

With `COc1cc(Nc2c(C#N)cnc3cc(OCCCN4CCN(C)CC4)c(OC)cc23)c(Cl)cc1Cl`, the call in assay [10] and in assay [13] was inactive. The Potency entry in [2], in assay [3], in assay [4], in assay [6] and in assay [7] was “inactive” each time. The Potency was 44.7 µM (active) in assay [12]; 10 µM (active) in [5]; 15.8 µM (active) in assay [14]; 596 nM (active) and 1.63 µM (active) and 1.32 µM (active) in [8]; 531 nM (active) and 1.63 µM (active) and 1.48 µM (active) in assay [9].

`COc1ccccc1N1CCN(CCN(C(=O)C2CCCCC2)c2ccccn2)CC1`: the Potency result (in assay [15]; in [2]; in [3]; in assay [4]; with Papain (Carica papaya); in assay [8]) was “inactive” throughout. For the same compound, the Potency entry in assay [9] is “inactive”. Also, in assay [11], the result was inactive.
